Consider 88 sequences from the supplement of paper PMC3334620.

The full ranking holds about 33,000 sequences; the median of “E-score (-0.5 to 0.5)” is about -0.056, and the highest 2% start at about 0.38. This is one part of a sample in which the highest values are shown more often than they occur.

The target of this experiment is Stb4 (UniProt P50104). Put plainly: PBM E-score (8-mer binding enrichment) (E-score (-0.5 to 0.5)); higher = stronger / more preferred TF binding. Particulars: protein concentration: 200 nM; construct: GST-DNA-binding domain. On the procedure: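 Universal 'all 10-mer' protein binding microarrays (Agilent AMADID 015681) probed with GST-tagged S. cerevisiae TFs (full-length or DBD) made by in vitro transcription/translation (PURExpress), about 100-200 nM. Bound TF was detected with fluorescent anti-GST. Each ungapped 8-mer (which stands for itself and its reverse complement) is scored by the PBM enrichment score (E-score), a modified Wilcoxon-Mann-Whitney statistic from -0.5 to +0.5, computed with the Universal PBM Analysis Suite. Scale: above 0.35 generally sequence-specific binding.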
Chain of UniProt P50104 (P50104 whole entry, the tested form may be a part): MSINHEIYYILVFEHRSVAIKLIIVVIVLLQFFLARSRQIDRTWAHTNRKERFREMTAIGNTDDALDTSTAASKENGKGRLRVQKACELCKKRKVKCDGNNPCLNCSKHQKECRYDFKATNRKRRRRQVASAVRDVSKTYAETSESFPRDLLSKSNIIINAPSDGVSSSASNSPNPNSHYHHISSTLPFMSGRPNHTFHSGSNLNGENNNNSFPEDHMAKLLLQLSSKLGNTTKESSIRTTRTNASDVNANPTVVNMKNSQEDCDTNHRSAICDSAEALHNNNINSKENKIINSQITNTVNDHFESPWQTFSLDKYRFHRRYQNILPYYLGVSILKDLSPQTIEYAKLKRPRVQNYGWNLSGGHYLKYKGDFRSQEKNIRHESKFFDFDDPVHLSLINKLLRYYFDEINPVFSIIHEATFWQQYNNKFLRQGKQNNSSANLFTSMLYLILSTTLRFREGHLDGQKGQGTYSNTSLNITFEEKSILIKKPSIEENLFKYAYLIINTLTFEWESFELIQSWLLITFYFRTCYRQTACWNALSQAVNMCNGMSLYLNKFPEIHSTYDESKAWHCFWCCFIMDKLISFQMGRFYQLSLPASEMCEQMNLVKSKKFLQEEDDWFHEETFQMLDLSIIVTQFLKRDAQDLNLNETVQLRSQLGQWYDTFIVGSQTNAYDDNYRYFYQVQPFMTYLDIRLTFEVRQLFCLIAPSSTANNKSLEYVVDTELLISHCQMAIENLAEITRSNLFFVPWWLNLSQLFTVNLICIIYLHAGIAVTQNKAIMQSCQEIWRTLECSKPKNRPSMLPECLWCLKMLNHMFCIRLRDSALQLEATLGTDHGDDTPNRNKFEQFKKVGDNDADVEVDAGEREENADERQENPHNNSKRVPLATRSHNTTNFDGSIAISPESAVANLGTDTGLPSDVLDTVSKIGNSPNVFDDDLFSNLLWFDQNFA
In the case of CTGCCGAA, the “PBM E-score” value was 0.411. The result for CCGGATAG reads 0.424. Consider CTCCCGGA, for which the “PBM E-score” value was 0.329.

On to CCCGAGTA, for which the “PBM E-score” value turned out to be 0.383. Consider TATCGGGA, for which the “PBM E-score” value came to 0.361. The result for GTTTGCGA reads -0.155; that for ATTCTCGA, -0.194. The result for CATTCAAA reads 0.048; that for ATCGGCTC, 0.279; that for CGGAAACA, 0.427. The result for CAGGAAAG reads -0.2; that for AAAACCCA, -0.0723; that for CCATCCGG, 0.332.

Regarding CGTCCGAG, the “PBM E-score” value came out at 0.257. As for ACCCTCGG, the “PBM E-score” value amounted to 0.426. The result for ACCTCTAC reads -0.0322; that for AGTTCGGG, 0.426. The result for ACGATTCT reads -0.05.

For CCGAACGG, the “PBM E-score” value was 0.413. The result for CCGAAGTA reads 0.418; that for AACATCCC, 0.232; that for CTTCCGGC, 0.392. The result for TCAACCGA reads 0.291. The result for CACGAAGA reads -0.255. Take AACCGAGT: the “PBM E-score” value was 0.305. The result for GGCCGAAA reads 0.319; that for AGAAGGAA, 0.0573; that for GTAGCCAA, -0.025. The result for AAATTCGC reads 0.0337; that for ATAATCAT, -0.0964. The result for TCCGCCGA reads 0.403.

Regarding GCCGACGA, the “PBM E-score” value came to 0.285.

Consider CGGGATAG, for which the “PBM E-score” value stood at 0.191. The result for GCTTCCGA reads 0.473; that for ACGGAACG, 0.327; that for AGCTCGGC, 0.412. The result for CTATCGAG reads -0.194; that for CAGAGGCC, -0.204; that for AACCGGGG, 0.164. The result for CTGAGGTC reads -0.243; that for AAGCCGCA, 0.167.

CACGAGCA: the “PBM E-score” value turned out to be -0.18. The result for CGTTGAGC reads -0.0224; that for AGCTCGCC, -0.0787.

With TGGGTAAA, the “PBM E-score” value was -0.0511. The result for AATTCGGC reads 0.357; that for CTGATATC, 0.136.

Regarding TGGATACA, the “PBM E-score” value came out at -0.147. The result for GGGGACAA reads 0.109; that for CGCAAGAA, 0.0756. In the case of ATCCCGAA, the “PBM E-score” value was found to be 0.432. The result for CCTCGGCG reads 0.411; that for TAGAGATA, -0.0379. The result for GGGCCACA reads -0.0749; that for CTGGTAGC, -0.224. The result for CACTGGTA reads -0.276; that for CCCATAGC, -0.0731. Regarding CCGAATCC, the “PBM E-score” value stood at 0.427. The result for CCGGGCCA reads 0.18; that for ATGATCCG, 0.397. As to CCAGACTC, the “PBM E-score” value came out at -0.0717. Consider CTCCGAAG, for which the “PBM E-score” value came to 0.413.

Turning to CCGAGATA, the “PBM E-score” value is 0.405. The result for CGAGTGAC reads -0.0128; that for ATGCGGGG, 0.0133; that for AACATCCG, 0.45. The result for ACTCCGAG reads 0.395; that for GGGGAATA, -0.0405; that for CCTCCGAC, 0.209. Regarding AGTGATAG, the “PBM E-score” value came to -0.33.

For the sequence GGTTCGGA, the “PBM E-score” value turned out to be 0.442. Regarding GGGGCCGA, the “PBM E-score” value is 0.174. As to GCGGGTCA, the “PBM E-score” value was found to be 0.0978. For AATCCCGC, the “PBM E-score” value was 0.225.

On to ATGCCGAA, for which the “PBM E-score” value stood at 0.433.

For ACGAGAAG, the “PBM E-score” value came to -0.264. The result for CATCCTAA reads -0.079; that for GTGTCGCA, -0.0287. The result for GATCGTAA reads -0.0241. The result for GATCTTGC reads 0.0905. As for ATTCCGGG, the “PBM E-score” value worked out at 0.353. The result for GCAAAAAC reads -0.0252.

In the case of GAAAAGTC, the “PBM E-score” value came out at -0.011. For CAGACGAA, the “PBM E-score” value worked out at 0.0157.

Turning to CCCGAACC, the “PBM E-score” value is 0.414.

Regarding CATCCAAA, the “PBM E-score” value came out at -0.2. For the sequence TCACGGCA, the “PBM E-score” value is 0.114.

With GGCCGAGA, the “PBM E-score” value was 0.347.
